# From PubChem BioAssay (EPA / NIEHS)
# Several values for one entry are separate records, joined by “and”; a condition that tells them apart may be missing. Equal entries are not always repeated. Results filed as inconclusive are left out. Some compounds were tested as several samples or in several runs, with calls that do not always agree. Activity calls are given as the source filed them. How the source made its calls: active means hit-call score of the fitted dose curve at least 0.9, where 1 is the maximum; inconclusive means response in the unintended direction; inactive means score below 0.9.
# Tests used:
# [1] = target: human Serotonin, 5-Hydroxytryptamine Receptor 6 (5HT6), HTR6 (gene 3362) (UniProt P50406); assay: NVS_GPCR_h5HT6: NovaScreen (NVS) G Protein-Coupled Receptor Assay for human Serotonin, 5-Hydroxytryptamine Receptor 6 (5HT6) (AID 2283253)
# Procedure, shortened: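 Filter scintillation counting of radioligand displacement from HEK293-expressed 5HT6, 1 hour post-dose, with loss of signal relative to DMSO. Single 25 uM duplicates first, with concentration series for confirmation.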
# [2] = tested on: guinea pig Leukotriene B4 Receptor (LTB4), gene 100379538; assay: NVS_GPCR_gLTB4: NovaScreen (NVS) G Protein-Coupled Receptor Assay for guinea pig Leukotriene B4 Receptor (LTB4) (AID 2283247)
# Procedure, shortened: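 Membranes from guinea pig spleen incubated 2 h with radioligand and compound; bound counts measured by filtration and scintillation. Screened first at 25 uM in duplicate, then actives titrated to a 50 uM top concentration relative to DMSO.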
# [3] = target: human Adrenergic, Beta 3 Receptor (Adrb3), ADRB3 (gene 155) (UniProt P13945); assay: NVS_GPCR_hAdrb3: NovaScreen (NVS) G Protein-Coupled Receptor Assay for human Adrenergic, Beta 3 Receptor (Adrb3) (AID 2283262)
# Procedure, shortened: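 A cell-free filter binding assay read by scintillation counting, with displacement of a specific radioligand measured after 1 hour. The receptor source was SK-N-MC extracts (cells pretreated with isoproterenol and 8-bromo-cAMP). Compounds were first tested at 25 uM in duplicate and then in concentration series.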
# [4] = tested on: rat Monoamine Oxidase, MAO-A, Central (MAOAC), gene 29253; assay: NVS_ENZ_rMAOAC: NovaScreen (NVS) Enzymatic Assay for rat Monoamine Oxidase, MAO-A, Central (MAOAC) (AID 2283243);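 further: potency refers to inhibition seen as signal drop below DMSO baseline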
# Procedure, shortened: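 Single-concentration duplicate testing at 25 uM, then concentration-response for actives, in a lysate-based radiodetection MAO-A activity assay from rat brain. Enzyme activity measured 1.5 hours post-dosing; DMSO served as negative control and baseline.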
# [5] = target: guinea pig Opioid, Kappa 1 Receptor (OpiateK), OPRK1 (gene 100135587) (UniProt P41144); assay: NVS_GPCR_gOpiateK: NovaScreen (NVS) G Protein-Coupled Receptor Assay for guinea pig Opioid, Kappa 1 Receptor (OpiateK) (AID 2283252);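 further: active means reduced radioligand binding relative to DMSO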
# Procedure, shortened: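 Radioligand binding to kappa opioid receptor in guinea pig cerebellar membranes, read by filtration and scintillation at 2 h. Compounds first tested in duplicate at 25 uM, then actives in concentration series; signal loss fitted against DMSO.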
# [6] = target: human Serotonin, 5-Hydroxytryptamine Receptor 7 (5HT7), HTR7 (gene 3363) (UniProt P34969); assay: NVS_GPCR_h5HT7: NovaScreen (NVS) G Protein-Coupled Receptor Assay for human Serotonin, 5-Hydroxytryptamine Receptor 7 (5HT7) (AID 2283255);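 further: hits reduce specific radioligand binding relative to DMSO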
# Procedure, shortened: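 Filter-bound radioactivity counted after 1 h, with loss of specific radioligand binding fitted against DMSO. Membrane protein came from CHO cells expressing human 5HT7. Chemicals were tested first at 25 uM in duplicate, then in concentration series if active.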
# [7] = target: human Adrenergic, Alpha 2c Receptor (Adra2C), ADRA2C (gene 152) (UniProt P18825); assay: NVS_GPCR_hAdra2C: NovaScreen (NVS) G Protein-Coupled Receptor Assay for human Adrenergic, Alpha 2c Receptor (Adra2C) (AID 2283259)
# Procedure, shortened: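 Screened first in duplicate at 25 uM, with actives then run as concentration series. Membranes from Sf9 cells were exposed for 1 h, and displacement of radioligand was counted after filtration, using DMSO as baseline.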
# [8] = target: human Adrenergic, Alpha 2A Receptor (Adra2A), ADRA2A (gene 150) (UniProt P08913); assay: NVS_GPCR_hAdra2A: NovaScreen (NVS) G Protein-Coupled Receptor Assay for human Adrenergic, Alpha 2A Receptor (Adra2A) (AID 2283257)
# Procedure, shortened: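 Displacement of a specific radioligand from HT29 membrane protein was counted by filter scintillation after 1 h. Compounds were screened in duplicate at 25 uM, and actives were retested in concentration series. Fitting was positive-direction against DMSO.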
# [9] = tested on: guinea pig Muscarinic, Peripheral (Mperiperal) Receptor, Non-selective Binding, gene 100379235; assay: NVS_GPCR_gMPeripheral_NonSelective: NovaScreen (NVS) G Protein-Coupled Receptor Assay for guinea pig Muscarinic, Peripheral (Mperiperal) Receptor, Non-selective Binding (AID 2283250)
# Procedure, shortened: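 Screened in duplicate at 25 uM, hits retested in concentration series to 50 uM max, using bladder membrane radioligand displacement from guinea pig. Filtration and scintillation counting 1 h post-dose, fitted relative to DMSO.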
# [10] = target: guinea pig Leukotriene D4 Receptor (LTD4), CYSLTR1 (gene 100135514) (UniProt Q2NNR5); assay: NVS_GPCR_gLTD4: NovaScreen (NVS) G Protein-Coupled Receptor Assay for guinea pig Leukotriene D4 Receptor (LTD4) (AID 2283248)
# Procedure, shortened: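 Guinea pig lung membrane preparation; bound radioligand measured by filter scintillation after 1 h, loss of signal versus DMSO marking displacement. Compounds tested at 25 uM in duplicate, hits retested to max 50 uM.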
# [11] = target: human Adenosine A2a Receptor (AdoRA2a), ADORA2A (gene 135) (UniProt P29274); assay: NVS_GPCR_hAdoRA2a: NovaScreen (NVS) G Protein-Coupled Receptor Assay for human Adenosine A2a Receptor (AdoRA2a) (AID 2283256)
# Procedure, shortened: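 Compounds screened in duplicate at 25 uM, with actives followed up in concentration series, for displacement of a radioligand from HEK293-derived receptor protein. Bound counts read by filter scintillation at 1.5 hours, DMSO as baseline.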
# [12] = target: human Adrenergic, Beta 1 Receptor (Adrb1), ADRB1 (gene 153) (UniProt P08588); assay: NVS_GPCR_hAdrb1: NovaScreen (NVS) G Protein-Coupled Receptor Assay for human Adrenergic, Beta 1 Receptor (Adrb1) (AID 2283258)
# Procedure, shortened: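 Membranes/protein extracted from human neuroepithelioma cells, radioligand competition binding read by filtration and scintillation 2 h post-dose. Single 25 uM duplicate screen, then concentration-response follow-up; DMSO as negative control.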
# [13] = target: Type-1 angiotensin II receptor (Homo sapiens) (UniProt P30556); assay: NVS_GPCR_hAT1: NovaScreen (NVS) G Protein-Coupled Receptor Assay for human Angiotensin II receptor type 1 (AT1) (AID 2283263)
# Procedure, shortened: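 Hits from a 25 uM duplicate screen (threshold e.g. 30% inhibition) were run in concentration-response with 50 uM top concentration. Displacement of specific radioligand from KAN-TS membrane preparations measured after 3 h by filter scintillation, DMSO as baseline.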
# [14] = target: human Dopamine Receptor D4.4 (DRD4.4), DRD4 (gene 1815) (UniProt P21917); assay: NVS_GPCR_hDRD4.4: NovaScreen (NVS) G Protein-Coupled Receptor Assay for human Dopamine Receptor D4.4 (DRD4.4) (AID 2283264)
# Procedure, shortened: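 Filter-binding assay with a tritiated or iodinated ligand, cell-free receptor prepared from CHO, 1 hour. Loss of bound radioactivity versus DMSO; single 25 uM duplicate screen, then concentration-response for actives.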
# [15] = target: human Endothelin Receptor Type A (ETA), EDNRA (gene 1909) (UniProt P25101); assay: NVS_GPCR_hETA: NovaScreen (NVS) G Protein-Coupled Receptor Assay for human Endothelin Receptor Type A (ETA) (AID 2283265)
# Procedure, shortened: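 Binding of radioligand to membrane protein extracted from SH-SY5Y cells was read by filtration and scintillation after 3 h. Compounds were screened at 25 uM in duplicate, with hits followed up in singleton concentration series to 50 uM.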
# [16] = target: human Dopamine Receptor D2 (DRD2), DRD2 (gene 1813) (UniProt P14416); assay: NVS_GPCR_hDRD2s: NovaScreen (NVS) G Protein-Coupled Receptor Assay for human Dopamine Receptor D2 (DRD2) (AID 2283266)
# Procedure, shortened: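 Test compound (25 uM, duplicate in the primary screen; concentration series at follow-up) competed with radioligand for human DRD2 in CHO-derived membrane protein. Filter-based scintillation counting was done 1.5 hours after dosing, with loss of signal analysed against DMSO.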
# [17] = target: rat Monoamine Oxidase, MAO-B, Peripheral (MAOBP), Maob (gene 25750) (UniProt P19643); assay: NVS_ENZ_rMAOBP: NovaScreen (NVS) Enzymatic Assay for rat Monoamine Oxidase, MAO-B, Peripheral (MAOBP) (AID 2283242)
# Chain of human Serotonin, 5-Hydroxytryptamine Receptor 7 (5HT7), HTR7 (gene 3363) (P34969 whole entry, looked up): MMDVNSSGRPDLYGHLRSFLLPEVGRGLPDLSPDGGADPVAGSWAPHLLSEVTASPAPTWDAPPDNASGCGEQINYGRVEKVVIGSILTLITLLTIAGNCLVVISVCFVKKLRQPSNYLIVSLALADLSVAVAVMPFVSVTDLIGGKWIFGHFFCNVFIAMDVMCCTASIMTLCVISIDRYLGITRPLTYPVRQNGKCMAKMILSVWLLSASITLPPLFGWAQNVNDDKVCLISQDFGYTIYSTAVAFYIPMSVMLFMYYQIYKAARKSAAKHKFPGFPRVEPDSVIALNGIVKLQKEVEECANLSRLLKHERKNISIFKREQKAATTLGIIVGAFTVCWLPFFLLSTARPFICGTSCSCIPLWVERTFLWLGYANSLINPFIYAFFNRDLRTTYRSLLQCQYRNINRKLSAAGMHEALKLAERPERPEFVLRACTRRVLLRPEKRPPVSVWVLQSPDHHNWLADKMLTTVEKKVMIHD
# Chain of human Dopamine Receptor D4.4 (DRD4.4), DRD4 (gene 1815) (P21917 whole entry, looked up): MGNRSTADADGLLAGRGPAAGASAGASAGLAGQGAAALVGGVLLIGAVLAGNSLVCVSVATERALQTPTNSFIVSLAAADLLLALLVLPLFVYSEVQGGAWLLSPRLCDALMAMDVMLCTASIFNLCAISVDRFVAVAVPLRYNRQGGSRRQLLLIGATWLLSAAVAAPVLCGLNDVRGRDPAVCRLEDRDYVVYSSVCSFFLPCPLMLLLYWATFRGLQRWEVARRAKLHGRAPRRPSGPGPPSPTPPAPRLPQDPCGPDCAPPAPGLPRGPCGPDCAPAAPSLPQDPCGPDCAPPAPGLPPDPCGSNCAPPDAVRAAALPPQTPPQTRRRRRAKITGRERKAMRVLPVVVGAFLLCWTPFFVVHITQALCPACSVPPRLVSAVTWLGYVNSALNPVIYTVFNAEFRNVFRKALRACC
# Chain of human Serotonin, 5-Hydroxytryptamine Receptor 6 (5HT6), HTR6 (gene 3362) (P50406 whole entry, looked up): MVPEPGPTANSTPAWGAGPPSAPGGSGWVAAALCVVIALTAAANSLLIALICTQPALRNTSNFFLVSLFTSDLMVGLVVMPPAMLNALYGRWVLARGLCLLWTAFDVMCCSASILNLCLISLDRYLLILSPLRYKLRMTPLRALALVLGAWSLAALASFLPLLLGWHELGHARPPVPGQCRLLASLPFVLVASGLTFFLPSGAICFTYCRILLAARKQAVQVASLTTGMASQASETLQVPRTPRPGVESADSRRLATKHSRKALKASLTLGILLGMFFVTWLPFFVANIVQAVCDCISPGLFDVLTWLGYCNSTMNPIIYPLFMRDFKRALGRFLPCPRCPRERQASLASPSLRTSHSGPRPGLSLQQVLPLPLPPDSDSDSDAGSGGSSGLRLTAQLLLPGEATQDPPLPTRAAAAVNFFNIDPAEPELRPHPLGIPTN
# Chain of human Adrenergic, Beta 1 Receptor (Adrb1), ADRB1 (gene 153) (P08588 whole entry, looked up): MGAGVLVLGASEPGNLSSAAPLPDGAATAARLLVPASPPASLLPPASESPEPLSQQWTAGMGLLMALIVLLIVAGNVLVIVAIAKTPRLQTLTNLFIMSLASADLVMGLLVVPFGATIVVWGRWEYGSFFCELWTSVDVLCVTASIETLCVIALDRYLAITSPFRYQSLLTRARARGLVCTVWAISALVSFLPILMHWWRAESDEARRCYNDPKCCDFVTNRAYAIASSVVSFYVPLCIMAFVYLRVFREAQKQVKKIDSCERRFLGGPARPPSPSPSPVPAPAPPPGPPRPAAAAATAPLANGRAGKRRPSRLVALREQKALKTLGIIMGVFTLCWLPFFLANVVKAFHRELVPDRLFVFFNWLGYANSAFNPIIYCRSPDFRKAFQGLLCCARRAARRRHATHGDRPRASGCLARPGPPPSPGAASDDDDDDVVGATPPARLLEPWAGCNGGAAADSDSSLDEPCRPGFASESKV
# Chain of human Adenosine A2a Receptor (AdoRA2a), ADORA2A (gene 135) (P29274 whole entry, looked up): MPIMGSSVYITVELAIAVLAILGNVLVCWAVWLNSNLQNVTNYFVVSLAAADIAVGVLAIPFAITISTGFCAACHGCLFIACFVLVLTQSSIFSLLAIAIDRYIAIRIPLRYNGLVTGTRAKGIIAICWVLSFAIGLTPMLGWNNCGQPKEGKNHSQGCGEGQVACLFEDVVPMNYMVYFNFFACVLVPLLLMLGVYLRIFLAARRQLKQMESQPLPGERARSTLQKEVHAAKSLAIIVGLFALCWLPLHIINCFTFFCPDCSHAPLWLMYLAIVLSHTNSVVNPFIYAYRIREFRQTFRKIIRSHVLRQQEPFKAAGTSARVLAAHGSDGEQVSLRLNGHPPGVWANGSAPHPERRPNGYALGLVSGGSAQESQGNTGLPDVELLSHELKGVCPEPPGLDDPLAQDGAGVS
# Chain of guinea pig Leukotriene D4 Receptor (LTD4), CYSLTR1 (gene 100135514) (Q2NNR5 whole entry, looked up): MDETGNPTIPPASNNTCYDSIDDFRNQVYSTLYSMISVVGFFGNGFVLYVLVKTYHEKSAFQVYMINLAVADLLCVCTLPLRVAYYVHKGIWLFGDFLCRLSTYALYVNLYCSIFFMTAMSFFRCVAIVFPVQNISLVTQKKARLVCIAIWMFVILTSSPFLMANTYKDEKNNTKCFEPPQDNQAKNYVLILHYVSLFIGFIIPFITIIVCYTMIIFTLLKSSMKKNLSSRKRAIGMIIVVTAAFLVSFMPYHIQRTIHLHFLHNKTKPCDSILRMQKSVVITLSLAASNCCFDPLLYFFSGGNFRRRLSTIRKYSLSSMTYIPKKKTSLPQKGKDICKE
# Chain of Type-1 angiotensin II receptor (Homo sapiens) (P30556 whole entry, looked up): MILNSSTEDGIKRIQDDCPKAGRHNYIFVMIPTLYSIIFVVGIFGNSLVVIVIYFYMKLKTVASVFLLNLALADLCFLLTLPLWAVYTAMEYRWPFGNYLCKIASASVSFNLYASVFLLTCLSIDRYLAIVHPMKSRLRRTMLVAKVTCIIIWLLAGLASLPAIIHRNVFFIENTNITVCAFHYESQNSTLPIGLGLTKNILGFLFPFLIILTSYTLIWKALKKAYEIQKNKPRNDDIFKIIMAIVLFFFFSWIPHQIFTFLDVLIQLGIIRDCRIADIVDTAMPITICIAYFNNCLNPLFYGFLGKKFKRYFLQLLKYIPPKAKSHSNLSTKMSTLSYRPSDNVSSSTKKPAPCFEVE
# Chain of human Adrenergic, Alpha 2c Receptor (Adra2C), ADRA2C (gene 152) (P18825 whole entry, looked up): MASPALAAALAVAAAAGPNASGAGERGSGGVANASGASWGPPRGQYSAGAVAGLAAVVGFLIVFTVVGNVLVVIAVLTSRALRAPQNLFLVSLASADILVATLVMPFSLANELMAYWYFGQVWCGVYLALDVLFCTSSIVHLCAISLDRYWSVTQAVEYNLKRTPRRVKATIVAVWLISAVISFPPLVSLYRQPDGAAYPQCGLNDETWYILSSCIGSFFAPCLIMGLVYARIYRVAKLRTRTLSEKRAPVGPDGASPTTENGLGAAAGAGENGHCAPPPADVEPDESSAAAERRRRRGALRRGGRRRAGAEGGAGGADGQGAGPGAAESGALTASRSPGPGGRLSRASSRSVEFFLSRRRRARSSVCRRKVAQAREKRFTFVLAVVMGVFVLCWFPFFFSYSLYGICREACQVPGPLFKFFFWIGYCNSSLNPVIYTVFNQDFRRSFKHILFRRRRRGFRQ
# Chain of guinea pig Opioid, Kappa 1 Receptor (OpiateK), OPRK1 (gene 100135587) (P41144 whole entry, looked up): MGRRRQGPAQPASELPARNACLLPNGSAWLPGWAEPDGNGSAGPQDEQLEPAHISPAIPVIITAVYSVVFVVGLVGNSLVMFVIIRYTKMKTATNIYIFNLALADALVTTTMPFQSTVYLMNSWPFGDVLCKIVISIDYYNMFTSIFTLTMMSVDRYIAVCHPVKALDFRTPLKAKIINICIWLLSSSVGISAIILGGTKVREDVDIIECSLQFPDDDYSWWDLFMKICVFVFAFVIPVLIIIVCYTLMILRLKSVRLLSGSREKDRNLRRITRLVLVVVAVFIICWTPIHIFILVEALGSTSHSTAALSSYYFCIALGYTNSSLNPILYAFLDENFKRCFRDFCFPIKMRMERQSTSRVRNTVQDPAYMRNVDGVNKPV
# Chain of human Adrenergic, Alpha 2A Receptor (Adra2A), ADRA2A (gene 150) (P08913 whole entry, looked up): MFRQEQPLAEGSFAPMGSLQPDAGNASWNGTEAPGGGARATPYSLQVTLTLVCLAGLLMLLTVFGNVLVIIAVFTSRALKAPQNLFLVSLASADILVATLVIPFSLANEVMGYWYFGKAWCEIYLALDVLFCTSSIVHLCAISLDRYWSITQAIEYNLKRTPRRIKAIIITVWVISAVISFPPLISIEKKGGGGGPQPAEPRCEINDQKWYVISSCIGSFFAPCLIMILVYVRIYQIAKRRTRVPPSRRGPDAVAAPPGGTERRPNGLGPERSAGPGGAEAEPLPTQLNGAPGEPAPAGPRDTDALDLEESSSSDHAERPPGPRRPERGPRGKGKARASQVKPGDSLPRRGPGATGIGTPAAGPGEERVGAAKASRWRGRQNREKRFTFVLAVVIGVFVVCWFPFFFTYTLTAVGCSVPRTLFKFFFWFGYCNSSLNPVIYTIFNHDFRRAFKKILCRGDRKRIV
# Chain of human Adrenergic, Beta 3 Receptor (Adrb3), ADRB3 (gene 155) (P13945 whole entry, looked up): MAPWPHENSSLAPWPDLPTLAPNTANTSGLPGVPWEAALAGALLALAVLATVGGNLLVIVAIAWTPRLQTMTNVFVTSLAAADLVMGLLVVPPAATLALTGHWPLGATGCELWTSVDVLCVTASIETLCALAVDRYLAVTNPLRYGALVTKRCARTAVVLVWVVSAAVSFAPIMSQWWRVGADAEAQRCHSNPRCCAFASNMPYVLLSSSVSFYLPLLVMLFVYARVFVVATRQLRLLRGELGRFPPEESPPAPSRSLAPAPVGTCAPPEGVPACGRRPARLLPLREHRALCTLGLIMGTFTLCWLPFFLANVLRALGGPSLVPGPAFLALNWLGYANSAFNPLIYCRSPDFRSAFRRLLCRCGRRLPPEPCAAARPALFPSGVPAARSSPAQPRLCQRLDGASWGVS
compound,measurement,setting,value
CC(C)(C)C(O)/C(=C\c1ccc(Cl)cc1Cl)n1cncn1 (centres undefined),outcome,[1],inactive
COP(=S)(OC)Oc1ccc([N+](=O)[O-])cc1,AC50,[2],10.5 µM (active)
same,AC50,[3],12.5 µM (active)
CCCN(CCOc1c(Cl)cc(Cl)cc1Cl)C(=O)n1ccnc1,AC50,[4],8.15 µM (active)
same,outcome,[5],inactive
same,AC50,[6],13.3 µM (active)
same,AC50,[7],4.96 µM (active)
OCCOc1ccccc1,outcome,[8],inactive
[2H]C1([2H])[n+]2ccccc2-c2cccc[n+]2C1([2H])[2H],outcome,[9],inactive
CCC(C)(C)C(=O)OC1=C(c2ccc(Cl)cc2Cl)C(=O)OC12CCCCC2,outcome,[7],inactive
O=S(=O)(O)C(F)(F)C(F)(F)C(F)(F)C(F)(F)C(F)(F)C(F)(F)C(F)(F)C(F)(F)F,AC50,[2],13.1 µM (active) [middle of 4 runs]
same,outcome,[2],inactive
same,AC50,[10],24 µM (active) [middle of 4 runs]
same,outcome,[10],inactive
same,AC50,[1],32.7 µM (active) and 42.8 µM (active)
same,AC50,[6],6.51 µM (active) and 25 µM (active) and 24 µM (active)
same,AC50,[11],6.28 µM (active) [middle of 5 runs]
same,AC50,[12],37 µM (active) and 31.2 µM (active) and 29.9 µM (active)
same,AC50,[13],49.6 µM (active)
same,outcome,[13],inactive
same,AC50,[14],25 µM (active) and 16.3 µM (active) and 24 µM (active)
same,outcome,[14],inactive
same,outcome,[15],inactive
same,AC50,[16],7.24 µM (active)
O=C1c2ccccc2C(=O)N1SC(Cl)(Cl)Cl,outcome,[17],inactive
same,outcome,[9],inactive
same,AC50,[1],16.3 µM (active)
ClC1C(Cl)C(Cl)C(Cl)C(Cl)C1Cl (centres undefined),AC50,[11],15.6 µM (active)
CCc1ccc(C(=O)NN(C(=O)c2cc(C)cc(C)c2)C(C)(C)C)cc1,outcome,[9],inactive
